# Source: PubChem BioAssay (several laboratories)
# Shown are actives, neighbours in structure and some others; about 1.5% of the full set was active somewhere.
# MEX-5 binding: C. elegans MEX-5 TCR-2 RNA binding activity; Q9XUB2; MEX-5/FITC-TCR2 RNA binding, fluorescence polarization; active compounds read low; activity score (negative = inhibition of binding), % at 10 µM; AID 1832; hit rate 0.38% among 300,000;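 active = inhibition past about -25% in most replicates, and total fluorescence under double the plate's negative control median, limit read from the data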
# IDE inh: cellular human IDE inhibition; hit rate 0.41% among 320,000; AID 434962; inhibition, % at 5.59 µM; HEK cells, FAbetaB cleavage, fluorescence polarization; P14735;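 active = percent inhibition above the average of all tested compounds plus 3 SD, set per screening campaign, cut at about 16% in these data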;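 also: IDE supplied by intact live HEK cells; FP after avidin binding of uncleaved biotin substrate so inhibition keeps polarization high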
# GLD-1 RNA inh: GLD-1-TGE RNA interaction inhibition (C. elegans); purified GLD-1 + fluorescein TGE RNA, fluorescence polarization; inhibition, % at 5.96 µM; hit rate 0.44% among 320,000;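 active = percent inhibition above a per-plate cutoff, the plate mean of test compounds plus 3 SD, cut at about 30% in these data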
# IDE act: IDE (human) activation, cell-based; P14735; AID 493087; hit rate 0.073% among 340,000; activation, % at 5.96 µM; HEK cells, FAbeta-B cleavage, fluorescence polarization; 0% vehicle, 100% cell-free pure enzyme wells;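 active = activation above the mean of all tested compounds plus 3 SD, set per screening campaign, cut at about 17% in these data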
# MCL1-BIM inh: inhibitors of human MCL1 binding to BIM-BH3 peptide | hit rate 0.68% among 320,000 | GST-MCL1 / FITC-Bim-BH3 fluorescence polarization | AID 2057 | inhibition, % at 10.9 µM | Q07820;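 active = inhibition above the mean inhibition of all tested compounds plus 3 SD, set per campaign, cut at about 40% in these data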;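 also: higher means more loss of mP so more displacement of Bim peptide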
# Target sequence (Q07820 whole entry, looked up): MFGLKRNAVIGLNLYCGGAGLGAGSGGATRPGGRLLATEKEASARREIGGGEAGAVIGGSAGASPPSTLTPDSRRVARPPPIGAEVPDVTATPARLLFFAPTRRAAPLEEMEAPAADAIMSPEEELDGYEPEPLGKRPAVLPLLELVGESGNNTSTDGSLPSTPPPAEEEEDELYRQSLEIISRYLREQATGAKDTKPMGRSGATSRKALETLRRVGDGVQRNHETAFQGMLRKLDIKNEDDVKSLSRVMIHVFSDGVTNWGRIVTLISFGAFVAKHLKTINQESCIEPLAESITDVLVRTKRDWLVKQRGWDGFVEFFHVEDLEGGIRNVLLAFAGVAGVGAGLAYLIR
# Bcl-xL primary: Bcl-xL (human) inhibition; inhibition, % at 10.9 µM; Q07817; AID 2129; hit rate 0.7% among 320,000; GST-Bcl-xL / FITC-Bim BH3 peptide fluorescence polarization;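 active = inhibition above the mean of all tested compounds plus 3 SD, cutoff set per campaign, cut at about 30% in these data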;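 also: inhibitors lower millipolarization by displacing the labeled peptide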
# Target sequence (Q07817 whole entry, looked up): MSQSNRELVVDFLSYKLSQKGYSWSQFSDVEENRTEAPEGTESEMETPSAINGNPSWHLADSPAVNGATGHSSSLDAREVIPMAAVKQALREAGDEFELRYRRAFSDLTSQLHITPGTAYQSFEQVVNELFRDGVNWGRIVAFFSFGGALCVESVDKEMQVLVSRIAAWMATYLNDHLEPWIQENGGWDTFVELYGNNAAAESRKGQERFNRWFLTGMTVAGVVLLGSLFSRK
# Hits are given with their value; 0 = inactive; ? = inconclusive; - = not tested or not shown.
SMILES,MEX-5 binding,IDE inh,GLD-1 RNA inh,IDE act,MCL1-BIM inh,Bcl-xL primary
Cc1ccc2sc(NNC(=O)c3cc(=O)c4ccccc4o3)nc2c1C,-64,0,0,0,0,0
NC(=O)c1sc(=S)n2c1[nH]c(=O)c1sccc12,0,0,0,0,0,0
Cn1cc(/C=N/n2cnc3scc(-c4ccc(Cl)cc4)c3c2=O)c2ccccc21,-28,0,0,0,0,0
CN(C)S(=O)(=O)N1CCN(c2ccnc3cc(Cl)ccc23)CC1,0,0,0,0,0,0
O=C(COC(=O)c1ccccc1C(=O)N1CCN(c2ccccc2)CC1)Nc1ccc(F)cc1,0,0,36.8,0,48.6,53.8
O=C(NCC1CCCO1)c1cc(-c2ccncc2)nc2ccccc12 (stereo not given),-,-,-,0,-,-
CCSc1nnc(-c2sc3nnc(-c4ccccc4)c(-c4ccccc4)c3c2N)o1,?,21.2,0,0,0,0
NS(=O)(=O)c1ccc(NS(=O)(=O)c2ccc(NC(=O)c3ccc(-c4ccccc4)cc3)cc2)cc1,0,35.9,0,0,0,0
NC(=O)c1c(NC(=O)c2ccccc2)sc2c1CCN(Cc1ccccc1)C2,-27,0,0,0,0,0
COC(=O)CCC(=O)OC1(C)C(=O)C2=CN(CCc3ccccn3)C(c3ccc(OC)cc3)=CC2=C(Br)C1=O (stereo not given),?,0,0,0,40.0,36.5
O=C(Nc1ccccc1)Nc1ccccc1-n1ccnc1,0,0,0,0,0,0
COc1cccc(C2=CC(c3ccccc3)n3nnnc3N2)c1 (stereo not given),0,0,0,0,0,0
CN1c2ccccc2C(C)(C)[C@]12C=Cc1cc(O)ccc1O2,0,0,0,0,0,0
COc1ccc(C(CC(=O)N2CCCCC2)c2c(OC)cc(OC)c3c(-c4ccccc4)cc(=O)oc23)cc1 (stereo not given),0,0,0,0,0,0
CCc1ccc(C(=O)C[n+]2cccc3cc(OC)ccc32)cc1,0,-,-,0,-,-
O=C(CCc1nc2ccccc2c(=O)[nH]1)Nc1ccc(F)c([N+](=O)[O-])c1,0,0,0,0,0,30.3
CCOC(=O)C1=C(Cc2ccc(OC)cc2)C(=O)c2ccccc2C1=O,-,-,-,0,-,-
CSc1nc2ccc(NC(=O)NC(=O)c3c(F)cccc3F)cc2s1,0,0,0,0,0,0
CC1C2(C)OC(=N)C(C#N)(C(C)O2)C1(C#N)C#N (stereo not given),-30,0,0,0,48,52
Cc1ccc(C(=O)N2CCN(c3ccc(C(F)(F)F)cn3)CC2)o1,-,0,0,0,-,-
N#Cc1c(NC(=O)/C=C/C(=O)O)sc2c1CCN(Cc1ccccc1)C2,-29,0,0,0,0,0
COc1ccc(N(C)S(=O)(=O)c2cccc(C(=O)N3CCN(S(=O)(=O)c4ccc(C)cc4)CC3)c2)cc1,0,0,0,0,0,0
CC(C)c1nnc(N2C(=O)C(O)=C(C(=O)c3cccs3)C2c2ccccc2)s1 (stereo not given),-66,-,-,0,-,-
C/C(=N/Nc1ccc(C(=O)O)cc1)c1ccc(O)c(O)c1O,-41,0,0,0,0,0
N=c1c(C(=O)NC2CCCC2)cc2c(=O)n3ccccc3nc2n1C1CCCC1,0,0,0,0,0,0
SMILES,MEX-5 binding,IDE inh,GLD-1 RNA inh,IDE act,MCL1-BIM inh,Bcl-xL primary
N#CC1=C2SCC(O)(c3ccccc3)N2C(=O)CC1c1cccs1 (stereo not given),-,0,0,0,0,36
COc1cc(/C=C2/SC(=S)N(Cc3ccccc3)C2=O)cc(Cl)c1O,0,86.5,0,0,0,0
Cc1ccc(N=Nc2c(O)ccc3n[nH]nc23)cc1,?,-,-,54.6,-,-
CCCNC(=O)c1ccc2c(=O)n3c(-c4ccc(C)cc4)csc3nc2c1,0,0,0,0,0,0
CCc1cc2c(Nc3ccc(O)cc3)nc(C)nc2s1,0,0,0,0,0,0
Cn1c(NC(=O)c2ccccc2C(F)(F)F)cc(=O)n(C)c1=O,0,0,162,0,0,0
CC1(C)CC=C(NNC(=O)c2cccnc2)C(=O)C1,0,0,67.1,0,0,0
Cc1ccc(CNC(=O)c2cccc3c2C(=O)c2ccc(N4CCCCC4)cc2S3(=O)=O)cc1,-,0,70.7,0,0,0
Cc1cccc2sc(NNC(=O)c3cc(=O)c4ccccc4o3)nc12,-79,0,0,0,0,0
CCOC(=O)C1=C(Cc2ccc(C)cc2)C(=O)c2ccccc2C1=O,0,0,42.8,-,0,0
Oc1ccc(-c2nc3ccccc3s2)c(O)c1,0,0,0,0,0,0
CCn1c(=O)c2sccc2n2c(CCCC(=O)N3CCN(c4ccccn4)CC3)nnc12,0,0,0,0,0,0
NC(=O)CN1C(=O)NC2(CCOc3ccccc32)C1=O (stereo not given),0,0,0,0,0,0
O=C(O)CSc1cccc[n+]1[O-],0,0,0,0,0,0
CC(C)=CCc1c(O)ccc2c1OC(c1ccc(O)c(O)c1)CC2=O (stereo not given),0,0,0,0,0,0
O=C(/C=C/c1ccc(Cl)cc1)Nc1ccc(N2CCCCC2)cc1,0,0,0,40,0,0
NS(=O)(=O)c1cc2c(cc1Cl)NC=NS2(=O)=O,0,0,0,0,0,0
O=C1CN(S(=O)(=O)c2cc(C(=O)O)ccc2Cl)c2ccccc2N1,0,0,0,0,0,0
CC1(C)CC(=O)C=C(NNC(=O)c2cccnc2)C1,0,0,81.5,-,0,0
CCN(CC)c1ccc(C=N/C(C#N)=C(\N)C#N)cc1,-109.4,0,0,0,0,0
O=C(NC12CC3CC(CC(C3)C1)C2)c1cncc(Br)c1,0,0,0,0,0,0
Cc1ccc([N+](=O)[O-])cc1NC(=O)c1c(-c2ccccc2)noc1C,0,0,0,0,0,0
COc1ccc2c(-c3ccccc3)cc(SCC(N)=O)nc2c1,-32.9,0,0,0,0,0
CCOc1cc(/C=C2/SC(=S)N(Cc3ccccc3)C2=O)ccc1O,0,83.4,0,0,0,0
COc1cc(N2CCCC2)c(OC)cc1/C=C(/C#N)c1cccc(F)c1,0,17,0,0,0,0
COc1cccc(NC(=O)CNC(=O)Cn2cnc3sc(C)c(C)c3c2=O)c1,0,0,0,0,0,0
NC(=O)CSC1=N/C(=C\c2ccco2)C(=O)N1c1ccc(OC(F)F)cc1,0,0,0,0,0,0
CN(C)c1ccc(/C=C/c2nc3ccccc3s2)cc1,?,0,0,0,0,0
COc1ccc(CC(=O)Nc2c3c(nn2C(C)(C)C)CS(=O)(=O)C3)cc1OC,0,0,0,0,0,0
